Assay results from PubChem BioAssay (NCI).
About 79,000 compounds went through this panel and 15% of them were active in at least one assay; those are over-represented in the sample as a whole. Values without a mark were called inactive. Activity calls are given as the source filed them. No stated cut-off is given here; in the data, active means growth inhibition above about 70%; inactive means the rest.

Key:
[1] = NCI Yeast Anticancer Drug Screen. Data for the rad50 strain (AID 155);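 further: 0% = growth of vehicle-only cultures of the same strain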; conditions: S. cerevisiae rad50 strain growth inhibition, active compounds read high
Summary of the method: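 Readout: growth inhibition relative to vehicle-treated cultures. Compound exposure was carried out in a genetically defined yeast strain deficient in DNA damage repair.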

[2] = NCI Yeast Anticancer Drug Screen. Data for the mec2-1 strain (AID 157); conditions: S. cerevisiae mec2-1 strain, active compounds read high
Summary of the method: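 Compounds were applied to mec2-1 yeast cells. Their growth was then compared with that of vehicle-treated cultures to give growth inhibition.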

[3] = NCI Yeast Anticancer Drug Screen. Data for the sgs1 mgt1 strain (AID 161);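 further: 0% = growth of cultures given vehicle only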; conditions: S. cerevisiae sgs1 mgt1 strain, active compounds read high
Summary of the method: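 Yeast cells carrying a defined DNA-repair defect were exposed to test compounds. Growth inhibition was measured relative to vehicle-treated controls.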

[4] = NCI Yeast Anticancer Drug Screen. Data for the cln2 rad14 strain (AID 165);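 further: 0% = growth equal to vehicle treated cultures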; conditions: S. cerevisiae cln2 rad14 strain, active compounds read high
Summary of the method: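 Strain: cln2 rad14 yeast, altered in cell cycle control and DNA damage repair. Read-out: growth inhibition vs vehicle.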

[5] = NCI Yeast Anticancer Drug Screen. Data for the bub3 strain (AID 167); conditions: S. cerevisiae bub3 mutant strain, active compounds read high
Summary of the method: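 Readout: yeast growth inhibition, expressed relative to vehicle-only wells. The test organism is a mutant strain from a panel with lesions in DNA repair or checkpoint genes.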

[6] = NCI Yeast Anticancer Drug Screen. Data for the mlh1 rad18 strain (AID 175); conditions: S. cerevisiae mlh1 rad18 strain growth inhibition, active compounds read high
Summary of the method: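 A repair-deficient yeast strain is exposed to test compound, and growth is scored relative to vehicle-treated controls.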

[7] = at 5.0 µM (retest, dose inferred, filed as 0.5)
[8] = at 50.0 µM (retest, dose inferred, filed as 5.0)

SMILES	growth inhibition [1, 7]	growth inhibition [1, 8]	growth inhibition ([1]; at 50.0 µM)	growth inhibition [2, 7]	growth inhibition [2, 8]	growth inhibition ([2]; at 50.0 µM)	growth inhibition [3, 7]	growth inhibition [3, 8]	growth inhibition ([3]; at 50.0 µM)	growth inhibition [4, 7]	growth inhibition [4, 8]	growth inhibition ([4]; at 50.0 µM)	growth inhibition [5, 7]	growth inhibition [5, 8]	growth inhibition ([5]; at 50.0 µM)	growth inhibition [6, 7]	growth inhibition [6, 8]	growth inhibition ([6]; at 50.0 µM)
COc1ccc(CN=C(N)N)c2ccccc12	5%	7%	-29.9%	2%	5%	-24.4%	-6%	-1%	-15.7%	31%	31%	-3%	-22%	-23%	-32.5%	13%	10%	-5.45%
O=[N+]([O-])c1ccc2c(N=Nc3ccc4ccccc4c3O)c(O)cc(S(=O)(=O)O)c2c1	32%	34%	85.6% (active)	13%	17%	55.8%	17%	29%	74.7% (active)	-32%	-68%	30.6%	-7%	22%	82.7% (active)	9%	36%	86.5% (active)
N#Cc1c(Cl)nc2ccccc2c1N=[N+]=[N-]	-1%	12%	50.6%	-19%	-9%	63.3%	-14%	18%	56.2%	6%	8%	50.5%	-8%	-15%	14.8%	-18%	8%	58.2%
N#C/C(=C\c1c(Cl)cccc1Cl)c1nc2ccccc2[nH]1	38%	97% (active)	87.7% (active)	22%	99% (active)	90.2% (active)	33%	99% (active)	90.6% (active)	23%	98% (active)	88.9% (active)	35%	98% (active)	91.5% (active)	42%	98% (active)	88.8% (active)
CCN(CC)CCNc1c(C)ccc2cccnc12	0%	7%	33.5%	-4%	-4%	35.9%	-2%	-2%	29.4%	-1%	-14%	-29.2%	-1%	2%	53.8%	0%	8%	51.5%
O=C(CSC1=NNC2(C(=O)N1)c1ccccc1-c1ccccc12)NC(=S)Nc1ccccc1	-3%	95% (active)	96.2% (active)	-15%	90% (active)	97% (active)	-7%	96% (active)	98% (active)	-8%	86% (active)	96.4% (active)	-16%	94% (active)	97.5% (active)	-24%	95% (active)	97% (active)
CCCCCCCCCCCCCCCCCCn1[se]c2ccccc2c1=O	7%	7%	69.3%	16%	16%	45.4%	17%	17%	83.8% (active)	15%	15%	59.1%	0%	0%	76.5% (active)	-1%	-1%	33.5%
O=C(Nc1ccccc1)c1cc(Cl)ccc1O	-12%	33%	62.8%	3%	46%	76% (active)	32%	61%	71.8% (active)	24%	33%	58.5%	25%	49%	74.7% (active)	21%	74% (active)	84% (active)
COc1ccc(OC)c(C(Cc2ccnc3ccccc23)Cc2ccnc3ccccc23)c1	1%	97% (active)	99% (active)	-14%	97% (active)	99.2% (active)	3%	99% (active)	99% (active)	1%	99% (active)	98.6% (active)	10%	98% (active)	98.8% (active)	-3%	97% (active)	98.8% (active)
CCOC(=O)/C(Cl)=C(\OCC)C(=O)OCC	14%	10%	-6.4%	6%	13%	12.3%	2%	19%	20%	-5%	19%	44.9%	-1%	8%	26.4%	12%	22%	21.1%
COc1ccc2nc3cc([N+](=O)[O-])ccc3c(NNc3ccc([N+](=O)[O-])cc3)c2c1	2%	2%	58%	2%	-4%	36.9%	3%	-4%	65%	-5%	-15%	30.9%	2%	-5%	55.2%	5%	0%	66.2%
C[N+](C)(C)c1nc(N)nc2c1ncn2C1OC(CO)C(O)C1O (configuration not stated)	9%	15%	29.5%	12%	-11%	6.5%	9%	3%	-40.6%	-20%	-2%	70.3% (active)	1%	-1%	-27.2%	5%	16%	11%
CC(C)OC(=O)c1ccc(NCC2=CC(=O)C=CC2=O)cc1Cl	53%	99% (active)	90.7% (active)	44%	100% (active)	92.5% (active)	55%	100% (active)	91.2% (active)	61%	100% (active)	91.2% (active)	55%	100% (active)	88.9% (active)	46%	99% (active)	91.7% (active)
CCC(=O)/C(=C\I)c1ccccc1	26%	26%	89.3% (active)	-6%	-6%	92.2% (active)	23%	23%	86.7% (active)	8%	8%	89.9% (active)	7%	7%	89.5% (active)	21%	21%	85.5% (active)
C=C(C)C(=O)OC1CC2=CC(CC3(C)OC3C3OC(=O)C(=C)C13)OC2=O (configuration not stated)	1%	19%	88.8% (active)	3%	37%	87% (active)	4%	35%	57.6%	8%	15%	30.5%	1%	43%	78.8% (active)	4%	51%	50.5%
COc1cc(C2=N/C(=C\c3ccccc3O)C(=O)O2)cc(OC)c1OC	-23%	-22%	-9.9%	-8%	-21%	-27.1%	-15%	-6%	4.05%	0%	2%	8.7%	-20%	-23%	10.8%	-43%	-47%	0.65%
O=C(O)CCSCc1cc(C(=O)Nc2ccc(/C=C/c3ccc(NC(=O)c4cc(CSCCC(=O)O)c5cccnc5c4O)cc3S(=O)(=O)O)c(S(=O)(=O)O)c2)c(O)c2ncccc12	48%	53%	74% (active)	37%	89% (active)	61.6%	58%	53%	79.1% (active)	22%	74% (active)	45.5%	59%	96% (active)	78.4% (active)	52%	92% (active)	79.5% (active)
CC(=O)O[C@H]1CC[C@H]2[C@@H]3CCc4cc(O)c(I)cc4[C@H]3CC[C@]12C	12%	84% (active)	51.3%	0%	58%	43.8%	23%	93% (active)	72.4% (active)	21%	75% (active)	45%	20%	82% (active)	47.5%	6%	80% (active)	63.4%
O=[N+]([O-])/C(C(Cl)=C(Cl)Cl)=C(/Sc1ccccc1)N1CCOCC1	5%	99% (active)	88.2% (active)	2%	99% (active)	91.8% (active)	-4%	99% (active)	85.8% (active)	-7%	99% (active)	89.2% (active)	-20%	99% (active)	89.5% (active)	15%	98% (active)	83.2% (active)
